Test results taken from PubChem BioAssay AID1259422 (The Scripps Research Institute Molecular Screening Center, 2018).
Among all 640,000 compounds or so, about 9,300 (1.5%) were called active. No stated cut-off is given here; in the data, active means inhibition above about 32%; inactive means the rest. The full list was thinned out, with actives kept by preference.

Assay: TEAD-YAP interaction inhibition, primary screen, TEAD-YAP interaction inhibitor project, luminescence, HEK-TIYL cells (AID 1259422);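 further: 0% = median of test compound wells and 100% = reference inhibitor wells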
Settings: TEAD-Gal4/YAP UAS-luciferase luminescence, at 9.12 µM, hits give high values

| Compound | inhibition |
| --- | --- |
| O=C(N/N=C/c1ccc(Cl)cc1)c1ccccc1F | -4.81% (inactive) |
| N#Cc1ccc(OCC(=O)Nc2ccc3c(c2)C(=O)c2ccccc2C3=O)cc1 | -21.1% (inactive) |
| COc1ccc(-c2cn3ccc(C)cc3n2)cc1F | 78.7% (active) |
| O=C1CSC(c2ccc(F)c(F)c2)N1c1ccc(Br)cc1 (stereo not drawn) | -4.77% (inactive) |
| CCOc1ccc(NC(=O)c2ccc(F)c(S(=O)(=O)NC3CCCCCC3)c2)cc1 | 43.4% (active) |
| CNC(=O)c1ccccc1Nc1cc(Nc2ccc(N3CCOCC3)cc2OC)ncc1F | 6.22% (inactive) |
| O=C(Nc1ccc2[nH]ncc2c1)c1cccnc1OC1CCCN(Cc2ccccc2)C1 (stereo not drawn) | -3.88% (inactive) |
| COc1ccc(S(=O)(=O)N2CCc3ccccc3C2)cc1Cl | 14.1% (inactive) |
| O=C1/C(=C/c2ccc(-c3ccc([N+](=O)[O-])cc3)o2)C=C(c2ccccc2)N1c1cccc(Br)c1 | 5.51% (inactive) |
| O=C(Nc1ccc(Br)cc1)c1cc2ccccc2c(=O)o1 | -8.82% (inactive) |
| COCC1CCN(C(=O)c2cc(COc3ccc4ncccc4c3)on2)C1 (stereo not drawn) | 30.8% (inactive) |
| Cc1ccccc1C(=O)Nc1ccc(Br)c(Cl)c1 | -77.6% (inactive) |
| CCN(CC)C(=O)c1cc2cc3ccc(OC)cc3nc2o1 | 58% (active) |
| CC1=CC2=NC(=O)/C(=C\c3cc(C)n(-c4cccc(C)c4C)c3C)C(=N)N2O1 | 9.28% (inactive) |
| Cc1ccccc1Nc1ncnc2nc[nH]c12 | -0.78% (inactive) |
| CCOC(=O)C1(Cc2cccc(F)c2)CCN(CCO)CC1 | 2.96% (inactive) |
| O=C1CCCC2=C1C(c1c(F)cccc1Cl)Nc1ccc(C(=O)c3ccccc3)cc1N2 (stereo not drawn) | -16.1% (inactive) |
| CCOC(=O)c1ccc(CN(Cc2ccc(Br)cc2)S(=O)(=O)c2cc(Cl)cc(Cl)c2)cc1 | 11.6% (inactive) |
| O=C(O)CCNCCC(=O)c1ccccc1 | -12.1% (inactive) |
| CC(=O)c1cc(Cl)cc(Cl)c1O | -4.24% (inactive) |
| CCOc1ccc(NC(=O)c2ccc(F)c(S(=O)(=O)NCCc3ccccc3)c2)cc1 | 20.5% (inactive) |
| CC1=C(C(=O)OCc2ccccc2)C(c2ccc3c(c2)OCO3)C2=C(CC(c3cccs3)CC2=O)N1 (stereo not drawn) | -4.32% (inactive) |
| Cc1ncsc1C(=O)N1CCC(c2c(S(C)(=O)=O)cnc3ncnn23)CC1 | 11.5% (inactive) |
| Cn1c(=O)n(C)c2cc(/C=C3/SC(=Nc4ccc(F)cc4)NC3=O)ccc21 | -33.4% (inactive) |

| Compound | inhibition |
| --- | --- |
| Cn1c(/C(C#N)=C\c2ccc(-c3ccc(S(N)(=O)=O)cc3)o2)nc2ccccc21 | 36.2% (active) |
| O=C(N/N=C/c1ccc([N+](=O)[O-])o1)c1ccc(Cl)cc1Cl | 44.6% (active) |
| Nc1c(C(=O)N2CCCCC2)sc2nc3c(cc12)CCC3 | -59.9% (inactive) |
| CCCn1c(SCC(=O)Nc2nc(C)cs2)nnc1-c1ccccn1 | 12.5% (inactive) |
| Nc1nc(=O)n(C2OC(CO)C(O)C2O)cc1Br (stereo not drawn) | 5.2% (inactive) |
| CC(=O)Nc1ccc(Nc2nc(Nc3ccncn3)nc3c2ncn3-c2ccsc2)cc1 | 6.4% (inactive) |
| O=C(NCc1ccccc1)c1csc(Nc2ncccn2)n1 | 5.56% (inactive) |
| CCc1cc(C)cc(OCC(O)Cn2c(C)nc3ccccc32)c1 (stereo not drawn) | 26.7% (inactive) |
| O=C(Cn1cnc2c(nnn2-c2cccc(F)c2)c1=O)N1CCCCC1 | 6.15% (inactive) |
| Cc1c(C(=O)Nc2ccc3c(c2)Cc2ccccc2-3)oc2ccccc12 | -8.71% (inactive) |
| OC1(c2ccc(F)cc2)CC2CCC(C1)N2c1ncnc2nc[nH]c12 (stereo not drawn) | 1.25% (inactive) |
| CC(=O)Nc1ccc2nc(NC(=O)c3ccc(S(=O)(=O)N4CCCCC4)cc3)sc2c1 | 1.92% (inactive) |
| CCOC(=O)/C(N=Nc1cc(C(=O)O)cc(C(=O)O)c1)=C(\C)O | 8.94% (inactive) |
| CN(C(=O)c1cc(-c2ccc(O)cc2)on1)c1ccccc1 | 60% (active) |
| CCOc1cc2c(cc1OCC)C(c1cc(OC)ccc1OC)NCC2 (stereo not drawn) | 6.48% (inactive) |
| COC(=O)CSc1nnc(-c2cccc(OC)c2)n1C | 8.2% (inactive) |
| COc1ccc(CNC(=O)CC(C)C)cc1 | -2.6% (inactive) |
| OCCN1CCN(C(c2ccc(F)cc2)c2ccc3cccnc3c2O)CC1 (stereo not drawn) | 87.9% (active) |
| Cc1ccc2nc(NCCOCCO)c(/C=C3\SC(=S)N(C(C)C)C3=O)c(=O)n2c1 | -4.15% (inactive) |
| O=C(CNS(=O)(=O)c1cccc2nonc12)NCc1ccccc1 | 8.04% (inactive) |
| CC(=O)Nc1ccc(Nc2nc(-c3ccc(C(N)=O)cc3)nc3nc[nH]c23)cc1 | 5.81% (inactive) |
| Cc1ccc(CN(C)Cc2c(C(=O)N3CCN(C4CCCCC4)CC3)nc3ccccn23)o1 | -4.7% (inactive) |
| NS(=O)(=O)c1cccc(N=C2C(=O)Nc3ccc([N+](=O)[O-])cc32)c1 | -2.91% (inactive) |
| CC(C)n1cnc2c(NCCCN3CCCC3=O)nc(Nc3ccc(-n4ccnc4)cc3)nc21 | 44.4% (active) |

| Compound | inhibition |
| --- | --- |
| CC12C=CC3(O1)C(C(=O)N(CC1CCCO1)C3C(=O)NC1CCCCC1)C2C(=O)Nc1ccc(Cl)c(Cl)c1 (stereo not drawn) | 2.66% (inactive) |
| COc1cc(OC)c(OC)cc1/C=N/NC(=O)c1ccccn1 | -43.7% (inactive) |
| COc1cc(C2CC(=O)Nc3cc4c(cc32)OCO4)ccc1O (stereo not drawn) | -0.17% (inactive) |
| COc1ccc(CSc2n[nH]c(C)n2)cc1Cl | 44.5% (active) |
| Cc1cc(C(=O)COC(=O)c2cc(Cl)cc(Cl)c2N)c(C)n1CC1CCCO1 (stereo not drawn) | 7.73% (inactive) |
| C=Cc1ccc(Cn2c(C(=O)O)c(CNCc3ccccc3OC)c3ccccc32)cc1 | 14.2% (inactive) |
| CCn1c(=O)cc(SCC(=O)Nc2nc(C)cs2)c2ccccc21 | -2.9% (inactive) |
| Cc1cc(C)cc(NC(=O)CCCn2c(=S)[nH]c3ccccc3c2=O)c1 | 34.5% (active) |
| NC1=NC(=Nc2ccc(N3CCCCC3)cc2)c2ccccc21 | 60.5% (active) |
| COc1cc(Nc2nccn3c(-c4cccc(NC(C)=O)c4)cnc23)cc(OC)c1OC | 51.5% (active) |
| Cc1nc(NC(=O)c2ccc3c(c2)CCCC3)sc1C | 53.4% (active) |
| CN1CCc2nc(NC(=O)c3ccc(Cl)cc3Cl)sc2C1 | -69.8% (inactive) |
| CC(=O)C1=C(O)C(=O)N(c2ccc(C(=O)O)c(O)c2)C1c1ccccc1 (stereo not drawn) | 1.91% (inactive) |
| COc1cccc(/C=N/NC(=O)C(C)Nc2ccc(Br)cc2)c1O (stereo not drawn) | 23.5% (inactive) |
| COc1ccc(Nc2c(-c3ccccc3O)nc3cnccn23)cc1 | -0.84% (inactive) |
| COc1ccc(CCNc2nc(SCC#N)nc3ccccc23)cc1OC | -11.4% (inactive) |
| CN(c1ncnc2c1cnn2-c1ccc(Cl)cc1)C1CCCCC1 | 63.9% (active) |
| COC(=O)c1cc(OC)c(OC)cc1NC(=O)c1cc2ccccc2oc1=O | -9.56% (inactive) |
| CC(C)(C)NC(=O)c1cccc(S(=O)(=O)N2CCN(c3ccc(F)cc3)CC2)c1 | 3.68% (inactive) |
| CNC(=O)c1cc(F)ccc1Nc1cc(Nc2ccc3[nH]ncc3c2)ncc1C(F)(F)F | 27.2% (inactive) |
| CCn1c(CNc2c(C)cccc2C)nnc1SCC(N)=O | -2.12% (inactive) |
| COc1ccc(-c2noc(CN(Cc3ccccc3)CC3CC3)n2)c(OC)c1OC | -11.8% (inactive) |
| Cc1c(Cl)cccc1NC(=O)c1sc2nc3c(cc2c1N)C(=O)CCC3 | 41.4% (active) |
| CCN(CC(=O)Nc1ccccc1OC)Cc1nc2scc(-c3ccccc3)c2c(=O)[nH]1 | -1.6% (inactive) |

| Compound | inhibition |
| --- | --- |
| Cc1cccc(NC(=O)c2sc3nc4c(cc3c2N)CCC4)c1C | 36.1% (active) |
| CC(C#N)OC(=O)c1ccc(N2CC(O)=C(c3nc4ccccc4s3)C2=N)cc1 (stereo not drawn) | 5.73% (inactive) |
| COc1ccc(OC(C)C(=O)Nc2ccc(C(=O)OC(C)C)cc2)cc1 (stereo not drawn) | 11.3% (inactive) |
| CCC(OC(=O)C(CCSC)NC(=O)c1ccccc1)C(=O)Nc1ccc(S(N)(=O)=O)cc1 (stereo not drawn) | -0.22% (inactive) |
| O=C(Nc1ccc([N+](=O)[O-])cc1Cl)c1ccccc1Br | 12.3% (inactive) |
| COc1cc(C#N)cc(Cl)c1OC(C)=O | 3.38% (inactive) |
| COc1ccccc1C1C2=C(COC2=O)Nc2c1c(=O)n(C)c(=O)n2C (stereo not drawn) | 6.62% (inactive) |
| CCCCCCOc1cccc(NC(=O)Cn2c(-c3nonc3N)nc3ccccc32)c1 | 10.4% (inactive) |
| Oc1ccc(CCNc2nc(Nc3ccncn3)nc3c2ncn3Cc2ccc(C(F)(F)F)cc2)cc1 | -4.85% (inactive) |
| CCOc1ccccc1C(=O)NCc1ccccc1 | -14.4% (inactive) |
| COC(=O)c1c(C)oc2c1cc(NS(=O)(=O)c1ccc(Cl)cc1)c1ccccc12 | 11.4% (inactive) |
| Nc1c(C(=O)c2ccccc2)sc2nc3c(cc12)CCCCC3 | 72.9% (active) |
| Cc1ccc2nc(-c3cccc(NC(=O)c4cc([N+](=O)[O-])ccc4Br)c3)oc2c1 | 6.62% (inactive) |
| COc1ccccc1NC(=O)C(=O)NCc1ccc(Cl)cc1 | 1.06% (inactive) |
| Cc1nc(-c2ccc(NC(=O)c3cccc(Br)c3)cc2)cs1 | -71.4% (inactive) |
| COc1ccc(-c2ccc(C(=O)NC3CC3)s2)cn1 | 40.7% (active) |
| O=C1c2ccccc2OCCN1Cc1ccc(F)cc1 | -3.96% (inactive) |
| NC1=NC(=O)/C(=C\c2ccc3c(c2)OCO3)S1 | 46.8% (active) |
| COCCC(=O)NC(C)c1nnc2n1CCN(Cc1ccc(C)cc1)CC2 (stereo not drawn) | 10.5% (inactive) |
| Cc1cc(Nc2ccc3c(c2)OCO3)nc(Nc2cccc(N(C)C)c2)n1 | 2.34% (inactive) |
| CCn1c(=O)cc(SCC(=O)Nc2cccc([N+](=O)[O-])c2C)c2ccccc21 | -12.2% (inactive) |
